# IL1B secr inh – blocks inflammasome-driven IL-1 beta release; THP-1 LPS/ATP IL-1B secretion, AlphaLISA, 16 h; hits give low values; activity change, % at 57.5 µM; 4.7% of 360,000 active; in the data active = activity change below about -50%; inconclusive = mostly about -30% to -49%
#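 THP-1 cells pretreated 1 hr with compounds (up to 57.5 uM final), then stimulated with LPS (250 ng/mL final) plus ATP (1.25 mM final); secreted IL-1B measured by AlphaLISA after 16 hr, decreased signal indicating inhibition.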
# DT40 TDP1 no CPT – qHTS for Inhibitors of human tyrosyl-DNA phosphodiesterase 1 (TDP1): qHTS in cells in absence of CPT; DT40 Tdp1-/- hTDP1 cells, no CPT, ATP luminescence, 48 h; Potency, µM (series often up to 46.2 µM), for inactives: at the top dose activity change, negative = growth inhibition, usual class: inhibitors; 15% of 420,000 active; note: potency is the fitted concentration of half-maximal effect; nearly all actives have a fitted effect of over 55% in size
#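 Growth kinetics read by CellTiter-Glo luminescence after ≥48 hr at 37 °C. Cells: DT40 Tdp1-/- stably carrying human TDP1, 400 per well, compound exposure in the absence of CPT (DMSO vehicle).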
# HT1080 IDH1KD tx – toxicity to HT-1080 IDH1 knockdown cells (counter line); Potency, µM (top dose mostly 46.1 µM), without a hit: at the highest dose activity, negative = toxicity, actives largely listed as cytotoxic; 2% of 360,000 active; AID 686971; HT-1080 IDH1 knockdown viability, ATP luminescence, 48 h;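 note: potency is the fitted concentration of half-maximal effect; 0% = DMSO wells and -100% = cell-free medium wells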
#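 Assay cells: HT-1080 with IDH1 knockdown, 750 per well, RPMI/5% FBS. Exposure: 48 h at 37 °C following 2 h pre-incubation. Read: CellTiter-Glo luminescence; fitted concentration-response, curve class assigned.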
# HT1080NT lethal – kills 2HG-producing HT-1080-NT fibrosarcoma cells; HT-1080-NT fibrosarcoma viability, CellTiter-Glo ATP luminescence, 48 h; Potency, µM (top dose mostly 46.1 µM), for inactives: top-dose activity, negative = less viability, actives largely listed as cytotoxic; 1.6% of 360,000 active;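 note: NT is the 2HG producing partner of a matched IDH1 knockdown line; potency is the fitted concentration of half-maximal effect; 0% = DMSO-treated cells and -100% = media-only wells without cells; nearly all actives have a fitted effect of over 55% in size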
#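 Viability of the 2HG-overproducing fibrosarcoma line after 48 hours of compound exposure at 37 degrees C was determined by luminescence with CellTiter-Glo, and concentration-effect curves were then fitted and categorized.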
# DT40 TDP1 CPT – DT40-hTDP1 cell growth loss with CPT; chicken DT40 Tdp1-/-;hTDP1 cells + 20 nM CPT, ATP luminescence, 48 h; Potency, µM (doses to about 46.2 µM), for the others: top-dose activity change, negative = growth inhibition, usual class: inhibitors; 12% of 420,000 active; note: potency is the fitted concentration of half-maximal effect; nearly all actives have a fitted effect of over 55% in size
#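 Chicken DT40 Tdp1-/- cells stably complemented with human TDP1 were seeded at 400 cells/well in medium containing 20 nM camptothecin, exposed to pin-transferred compounds, and grown at 37 °C for at least 48 hr. Viability was read as ATP luminescence.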
# ELG1 repair inh – blocks ELG1-dependent DNA repair in HEK293T cells; 2.3% of 330,000 active; Potency, µM (series often up to 46.1 µM), for the others: at the highest dose activity change, negative = inhibition, hits mostly inhibitors; HEK293T ELG1-luciferase reporter, luminescence, 16 h; DNA damage induced by 5-fluorouridine; note: potency is the fitted concentration of half-maximal effect; nearly all actives have a fitted effect of over 55% in size
#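 Reporter activity after DNA damage by 5-fluorouridine is monitored. Compound-treated cells incubate 16 hr at 37 °C, then ONE-Glo is added for 30 min before luminescence reading.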
# * marks the source's active call; other numbers are inactive results; ? = inconclusive; . = no result shown; ! = a repeat was not active. An excerpt weighted towards active compounds, which were near 19% of everything screened. Unless noted, calls come from the whole dose curve; as a rule, active = well fitted curve in the direction sought with a large enough effect; inconclusive = small, poorly fitted or top-dose-only effect, or another doubt; inactive = no such curve, though single readings can be large; an effect the other way counts as inactive or inconclusive. Unless noted, % is set by controls: 0 for no effect and ±100 for the full control effect.
SMILES,IL1B secr inh,DT40 TDP1 no CPT,HT1080 IDH1KD tx,HT1080NT lethal,DT40 TDP1 CPT,ELG1 repair inh
COc1ccc(-c2nn3c(C4CCCCC4)nnc3s2)cc1OC,-13.4,?,-17.1%,-3.4%,14.6µM*,?
Cc1ccc(S(=O)(=O)Cc2ccccc2Cl)cc1,12.5,20.6µM*,?,-24.8%,?,-15.2%
CCOC(=O)c1cc(C#N)c(N2CCN(C(=O)c3ccccc3)CC2)nc1C(F)(F)F,4.4,?,-23.2%,-11.7%,-27.7%,?
O=C(c1ccccc1)N(Cc1nc2ccccc2c(=O)[nH]1)C1CCCCC1,-18.3,?,-9.2%,-1.5%,?,1.8%
O=C(c1cccc(F)c1)N1CCN(S(=O)(=O)Cc2ccccc2)CC1,11.0,12.6%,15.5%,8.0%,-4.1%,-6.0%
O=[N+]([O-])c1ccc(S(=O)(=O)NCC(c2cccnc2)N2CCc3ccccc3C2)cc1 (stereo not given),3.9,20.6µM*,-3.5%,5.2%,?,17.7%
Cc1ccccc1-n1c(=O)n(Cc2ccco2)c(=O)c2[nH]cnc21,-0.8,2.3%,-1.7%,3.2%,-14.8%,14.9%
c1csc(-c2nn3c(C4CCCCC4)nnc3s2)c1,?,?,6.2%,0.0%,?,.
COc1cc(-c2nn3c(C4CCCCC4)nnc3s2)cc(OC)c1OC,-50.8*,20.6µM*,1.3%,-6.3%,?,5.8µM*
O=C1NC[C@H](Cc2ccccc2)N(C[C@H]2CCCN2C[C@H](Cc2ccccc2)N2C[C@H](Cc3ccccc3)N(CC3CCCCC3)C(=O)C2=O)C1=O,-78.3*,?,?,?,20.6µM*,.
COc1ccc(CN(CCC(c2ccccc2)c2ccco2)C(=O)c2ccco2)cc1 (stereo not given),-21.9,?,-19.8%,-11.0%,?,?
CC(c1ccccc1)N(CCC(c1ccccc1)C1CCOC(C)(C)C1)C(=O)c1ccco1 (stereo not given),0.0,18.4µM*,-2.1%,7.2%,?,23.1µM*
COc1ccc(N2C(=S)N(C(=O)c3ccccc3)C(=Nc3ccccc3)C2=Nc2ccccc2)cc1,-2.8,18.4µM*,?,?,?,.
CCn1c(C(=O)N2CCC(C(=O)N3CCN(c4ccccn4)CC3)CC2)cc2sccc21,-24.6,25.9µM*,-1.2%,16.9%,?,13µM*
COc1ccccc1-c1nnc(C2CCN(S(=O)(=O)c3ccc([N+](=O)[O-])cc3)CC2)o1,17.6,?,11.1%,1.6%,?,?
CCOCCCNC(=O)C1CCCN(c2ncnc3onc(C)c23)C1 (stereo not given),.,20.6µM*,.,.,16.4µM*,.
CCNc1nc(NC(C)C)nc(ON=C(C)C)n1,.,.,.,.,.,4.5%
Cc1ccc(C(=O)N2CCN(c3ccc(NC(=S)NC(=O)Cc4ccccc4)cc3)CC2)cc1,-14.5,?,1.5%,0.1%,35.5µM*,0.0%
CN(C)c1ccc(/C=C/c2nc3ccccc3s2)cc1Cl,.,2.82µM*,.,.,5.01µM*,.
CCCCn1c(N)c(N(CCOC)C(=O)c2cccc(S(=O)(=O)N(C)c3ccc(C)cc3)c2)c(=O)[nH]c1=O,-2.5,-10.5%,1.2%,5.8%,-3.4%,8.4%
COc1cc(=O)[nH]c(SC(C)C(=O)Nc2ccc3ccccc3c2)n1 (stereo not given),42.7,7.6%,-13.8%,-3.9%,-0.5%,-1.7%
Cc1noc2ncnc(Oc3cc(Cl)ccc3Cl)c12,-102.2*,2.1%,9.0%,?,-16.6%,?
CCOC(=O)c1cccc(NC(=O)CCn2nc(C)c3c(C)n(-c4ccccc4)nc3c2=O)c1,.,-3.7%,.,.,-9.6%,.

# Bioassay records deposited in PubChem by National Center for Advancing Translational Sciences (NCATS).
